In PubChem BioAssay (NCI):
This is part of a sample that, as a whole, favours compounds with a hit. Of some 79,000 tested, about 15% had one in any assay. Values without a mark were called inactive. Activity calls are given as the source filed them. No stated cut-off is given here; in the data, active means growth inhibition above about 70%; inactive means the rest.

What was measured:
[1] = NCI Yeast Anticancer Drug Screen. Data for the rad50 strain (AID 155);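 further: 0% = growth of vehicle-only cultures of the same strain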; conditions: S. cerevisiae rad50 strain growth inhibition, active compounds read high
Summary of the method: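 A DNA repair-deficient yeast mutant serves as the test organism; compound-induced growth inhibition is calculated against vehicle-treated cells.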

[2] = NCI Yeast Anticancer Drug Screen. Data for the mec2-1 strain (AID 157); conditions: S. cerevisiae mec2-1 strain, active compounds read high
Summary of the method: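 Mutant yeast (mec2-1) grown with compound; growth inhibition relative to vehicle control reported.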

[3] = NCI Yeast Anticancer Drug Screen. Data for the sgs1 mgt1 strain (AID 161);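 further: 0% = growth of cultures given vehicle only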; conditions: S. cerevisiae sgs1 mgt1 strain, active compounds read high
Summary of the method: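 This yeast growth screen uses a strain with defined DNA-repair lesions; compound-treated growth is compared with vehicle-treated growth.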

[4] = NCI Yeast Anticancer Drug Screen. Data for the cln2 rad14 strain (AID 165);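 further: 0% = growth equal to vehicle treated cultures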; conditions: S. cerevisiae cln2 rad14 strain, active compounds read high
Summary of the method: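 Readout is yeast growth inhibition versus vehicle-treated controls, using a strain with cln2 and rad14 alterations exposed to compound.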

[5] = NCI Yeast Anticancer Drug Screen. Data for the bub3 strain (AID 167); conditions: S. cerevisiae bub3 mutant strain, active compounds read high
Summary of the method: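 Inhibition values come from growth of compound-treated mutant yeast normalised to vehicle-treated controls.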

[6] = NCI Yeast Anticancer Drug Screen. Data for the mlh1 rad18 strain (AID 175); conditions: S. cerevisiae mlh1 rad18 strain growth inhibition, active compounds read high
Summary of the method: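 Genetically defined yeast (DNA repair-deficient) exposed to compounds; growth inhibition determined relative to vehicle.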

[7] = at 5.0 µM (retest, dose inferred, filed as 0.5)
[8] = at 50.0 µM (retest, dose inferred, filed as 5.0)

Row | SMILES | growth inhibition [1, 7] | growth inhibition [1, 8] | growth inhibition ([1]; at 50.0 µM) | growth inhibition [2, 7] | growth inhibition [2, 8] | growth inhibition ([2]; at 50.0 µM) | growth inhibition [3, 7] | growth inhibition [3, 8] | growth inhibition ([3]; at 50.0 µM) | growth inhibition [4, 7] | growth inhibition [4, 8] | growth inhibition ([4]; at 50.0 µM) | growth inhibition [5, 7] | growth inhibition [5, 8] | growth inhibition ([5]; at 50.0 µM) | growth inhibition [6, 7] | growth inhibition [6, 8] | growth inhibition ([6]; at 50.0 µM)
1 | OC(Cc1ccc2ccccc2c1)CN1CCC(c2ccccc2)CC1 (configuration not stated) | 56% | 84% (active) | 89.3% (active) | 37% | 80% (active) | 83.5% (active) | 24% | 76% (active) | 91.2% (active) | 70% (active) | 88% (active) | 90.1% (active) | 67% | 96% (active) | 91.6% (active) | 81% (active) | 94% (active) | 90.5% (active)
2 | Cc1cc(C=Nc2ccccc2)c(O)c2ncccc12 | 19% | 96% (active) | 98.8% (active) | 10% | 95% (active) | 99.3% (active) | 15% | 98% (active) | 94.9% (active) | 8% | 98% (active) | 83.7% (active) | 0% | 98% (active) | 99.1% (active) | 14% | 99% (active) | 99.2% (active)
3 | Clc1ccc(CNc2ccc(Cl)c(Cl)c2)cc1 | 8% | 95% (active) | 97.8% (active) | 36% | 97% (active) | 98.2% (active) | 11% | 97% (active) | 98.2% (active) | -10% | 91% (active) | 97.7% (active) | 2% | 96% (active) | 97.5% (active) | 15% | 95% (active) | 97% (active)
4 | CCC(C)(C)c1ccc(OC(=O)C(C)OC(C)=O)cc1 (configuration not stated) | 12% | 33% | 82% (active) | -5% | 48% | 84.9% (active) | 0% | 68% | 88% (active) | 1% | 21% | 49.9% | -5% | 53% | 87.2% (active) | -10% | 46% | 86.7% (active)
5 | COC(=O)C1=C(CS(=O)c2ccccc2[N+](=O)[O-])ON(C)C1c1ccccc1 (configuration not stated) | 3% | 49% | 6.55% | -9% | 66% | 53.1% | 13% | 74% (active) | 56.8% | -4% | 11% | 22.2% | -3% | 45% | 59.4% | 5% | 13% | 68.5%
6 | O=C1Nc2c(Cl)cc(Cl)cc2/C1=N/N=C/c1ccccc1O | 12% | 41% | 3.5% | 13% | 42% | 17.1% | 10% | 41% | 87.2% (active) | 15% | 48% | 89.8% (active) | 18% | 54% | 88.2% (active) | 15% | 72% (active) | 91% (active)
7 | O=C(O)c1ccc2cc3ccccc3cc2c1 | -16% | 65% | 75.9% (active) | 5% | 48% | 47.4% | -10% | 50% | 63% | -49% | 42% | 61.9% | -29% | 30% | 62.4% | -24% | 58% | 54.1%
8 | O=C(c1ccccc1)C1N=NCC1c1ccc([N+](=O)[O-])cc1 (configuration not stated) | 2% | -21% | -3.65% | 11% | 9% | 10.1% | 1% | 47% | 18.2% | 5% | -4% | -4.4% | -5% | 5% | 84.2% (active) | 0% | -4% | 40.6%
9 | CN(C)C(=S)N1C(=S)N(c2ccccc2)C(=Nc2ccccc2)C1=Nc1ccccc1 | -25% | -4% | 49.4% | -9% | -11% | -23.6% | -3% | -12% | -5% | -18% | -12% | -18.3% | -13% | -8% | -30.1% | -20% | -24% | -7.7%
10 | C[Si](C)(C)CC(c1ccccc1)C(O)c1ccccc1 (configuration not stated) | -7% | 96% (active) | 98.5% (active) | -4% | 98% (active) | 97.8% (active) | -3% | 98% (active) | 98% (active) | 0% | 97% (active) | 93.9% (active) | 0% | 98% (active) | 98.7% (active) | 1% | 98% (active) | 98.8% (active)
11 | OC(CCN1CCOCC1)c1ccc(Sc2ccccc2)cc1 (configuration not stated) | 55% | 29% | 98% (active) | 46% | 21% | 98.9% (active) | 61% | 59% | 98.6% (active) | 53% | 15% | 67.1% | 88% (active) | 88% (active) | 99.3% (active) | 62% | 58% | 97.2% (active)
12 | CC1(C)OC2OC(/C=C/[N+](=O)[O-])C3OC(C)(C)OC3C2O1 (configuration not stated) | 20% | 98% (active) | 8.25% | 3% | 98% (active) | 10.9% | -17% | 97% (active) | 13.2% | 17% | 99% (active) | 5.45% | -9% | 97% (active) | 4.75% | 17% | 97% (active) | 27.4%
13 | COc1ccc(/C=C2\NC(=O)NC2=O)cc1 | 0% | 7% | -1.65% | -4% | 5% | -6.8% | -1% | 3% | -0.65% | -4% | -3% | 24.1% | 27% | 22% | 6.25% | -1% | 5% | 18.6%
14 | COc1cccc2c1C(=O)c1c(O)c3c(c(O)c1C2=O)C[C@@](O)(C(C)=O)C[C@@H]3OC1CC(N(CCO)Cc2ccccc2)C(O)C(C)O1 (some centres not stated) | 97% (active) | 99% (active) | 91.2% (active) | 99% (active) | 100% (active) | 91.3% (active) | 95% (active) | 99% (active) | 91.5% (active) | 90% (active) | 97% (active) | 90.8% (active) | 98% (active) | 99% (active) | 89.4% (active) | 95% (active) | 99% (active) | 90.8% (active)
15 | N#Cc1cccc2c1Sc1ccccc1N2 | 22% | 31% | 88.6% (active) | 6% | -9% | 92.8% (active) | 1% | 6% | 89.2% (active) | -5% | -6% | 90.1% (active) | -26% | 6% | 91.3% (active) | -7% | 7% | 60.5%
16 | C[n+]1c(/C=C/c2cccc([N+](=O)[O-])c2)sc2ccccc21 | 10% | 97% (active) | 97.6% (active) | 15% | 99% (active) | 96.2% (active) | -1% | 98% (active) | 97.9% (active) | 14% | 97% (active) | 98.8% (active) | 7% | 97% (active) | 96% (active) | 13% | 98% (active) | 99.2% (active)
17 | CC[N+](C)(CC)CCCOC(=O)c1ccccc1Oc1ccc(C)cc1 | 1% | 0% | 75.5% (active) | -17% | -8% | 13.8% | -9% | -7% | 21.9% | -4% | -6% | -0.85% | 2% | 42% | 12.8% | 15% | 3% | 14.9%
18 | COc1ccc(/C=C2\CCC/C(=C\c3ccc(OC)cc3)C2=O)cc1 | 26% | -17% | -5.5% | -9% | -17% | -11.3% | 2% | -17% | -2.1% | -21% | -20% | -72.2% | -5% | -5% | 1.05% | -8% | -14% | 9.55%
19 | Nc1ccc(S(=O)(=O)C23CC4CC(CC(C4)C2)C3)cc1 | -2% | 96% (active) | 97.9% (active) | -16% | 98% (active) | 98.8% (active) | -3% | 98% (active) | 97.7% (active) | 1% | 93% (active) | 93.5% (active) | 64% | 98% (active) | 95.8% (active) | 13% | 98% (active) | 97.5% (active)
